# Laboratory results: PubChem BioAssay (EPA / NIEHS)
# Inconclusive results are not listed. Active and inactive are the calls of the source. Rule for the calls, unless noted: active = hit-call score of the fitted dose curve at least 0.9, where 1 is the maximum; inconclusive = response in the unintended direction; inactive = score below 0.9.
# Assays:
# [1] = read-out: Thyroid Hormone Responsive (THRSP), THRSP (gene 7069); assay: LTEA_HepaRG_THRSP: Life Technologies and Expression Analysis (LTEA) Assay for Thyroid Hormone Responsive (THRSP) using HepaRG (AID 2283536; active = hit-call score of the fitted dose curve at least 0.9, where 1 is the maximum; inactive = score below 0.9); conditions: mRNA level, 48 h; actives raise or lower the signal
# Summary of the method: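 mRNA induction or loss relative to 0.5% DMSO vehicle was fitted bidirectionally across an eight-point curve whose highest exposure was 100 uM. Human HepaRG liver cells received chemicals in duplicate over 48 h before RNA extraction.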
# [2] = read-out: Cellular tumor antigen p53 (Homo sapiens) (UniProt P04637); assay: LTEA_HepaRG_TP53: Life Technologies and Expression Analysis (LTEA) Assay for Tumor Protein P53 (TP53) using HepaRG (AID 2283537; active = hit-call score of the fitted dose curve at least 0.9, where 1 is the maximum; inactive = score below 0.9); conditions: mRNA level, 48 h; actives raise or lower the signal
# Summary of the method: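 HepaRG, 48 h exposure, top 100 uM, half-log 8-point, 0.5% DMSO vehicle, duplicates. Read: TP53 mRNA by TaqMan qRT-PCR, normalised to ACTB/GAPDH/POLR2A; bidirectional fit vs DMSO.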
# [3] = read-out: UDP glucuronosyltransferase (UGT1A1), UGT1A1 (gene 54658); assay: LTEA_HepaRG_UGT1A1: Life Technologies and Expression Analysis (LTEA) Assay for UDP glucuronosyltransferase (UGT1A1) using HepaRG (AID 2283538; active = hit-call score of the fitted dose curve at least 0.9, where 1 is the maximum; inactive = score below 0.9); conditions: mRNA level, 48 h; actives raise or lower the signal
# Summary of the method: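 Readout is UGT1A1 transcript level by qRT-PCR, normalized to three housekeeping genes, after 48 h chemical treatment of HepaRG cells. Concentrations ran from 100 uM down in half-log steps with 0.5% DMSO, and gain or loss relative to DMSO was fitted.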
# [4] = read-out: UDP glucuronosyltransferase (UGT1A6), UGT1A6 (gene 54578); assay: LTEA_HepaRG_UGT1A6: Life Technologies and Expression Analysis (LTEA) Assay for UDP glucuronosyltransferase (UGT1A6) using HepaRG (AID 2283539; active = hit-call score of the fitted dose curve at least 0.9, where 1 is the maximum; inactive = score below 0.9); conditions: mRNA level, 48 h; actives raise or lower the signal
# Summary of the method: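 HepaRG, 48 h post-plating switch to serum-free induction medium; chemical 48 h, 100 uM top, half-log x8, duplicate, 0.5% DMSO. Phenobarbital 1mM induction control. UGT1A6 mRNA by TaqMan qRT-PCR; gain/loss fit vs DMSO.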
# [5] = read-out: X-box binding protein 1 (XBP1), XBP1 (gene 7494); assay: LTEA_HepaRG_XBP1: Life Technologies and Expression Analysis (LTEA) Assay for X-box binding protein 1 (XBP1) using HepaRG (AID 2283540; active = hit-call score of the fitted dose curve at least 0.9, where 1 is the maximum; inactive = score below 0.9); conditions: mRNA level, 48 h; actives raise or lower the signal
# Summary of the method: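 Transcript levels of XBP1, measured by qRT-PCR and normalised to three housekeeping genes, were fitted bidirectionally relative to 0.5% DMSO controls. Human HepaRG cells received eight-point half-log dilutions from 100 uM for 48 h.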
# [6] = LTEA_HepaRG_LDH_cytotoxicity: Cytotoxicity Assessment in the Life Technologies and Expression Analysis (LTEA) Assay (AID 2283563)
# Summary of the method: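 Cells were thawed and plated for 48 h. Medium was then replaced with serum-free induction medium. Chemicals (8 half-log points, maximum 100 uM, 0.5% DMSO) were added in duplicate for 48 h, after which spent medium was assayed for LDH.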
# [7] = TOX21_p53_BLA_p2_viability: Viability Assessment in the Tox21 HCT-116 p53 Agonism Beta-lactamase Assay, Phase 2 (AID 2283591);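 note: compound exposure lasted 16 h at 37 °C; actives lower the ATP signal meaning cytotoxicity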
# Summary of the method: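 Cytotoxicity readout: CellTiter-Glo ATP luminescence, 30 min at room temperature, after the beta-lactamase read. Cells were HCT116 exposed 16 h at 37C to compounds pin-transferred at 217-fold dilution from DMSO stocks.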
# [8] = target: Cellular tumor antigen p53 (Homo sapiens) (UniProt P04637); assay: TOX21_p53_BLA_p2_ratio: Tox21 HCT-116 p53 Agonism Beta-lactamase Assay, Ratio, Phase 2 (AID 2283592)
# Cellular tumor antigen p53 (Homo sapiens), sequence (P04637 whole entry, looked up): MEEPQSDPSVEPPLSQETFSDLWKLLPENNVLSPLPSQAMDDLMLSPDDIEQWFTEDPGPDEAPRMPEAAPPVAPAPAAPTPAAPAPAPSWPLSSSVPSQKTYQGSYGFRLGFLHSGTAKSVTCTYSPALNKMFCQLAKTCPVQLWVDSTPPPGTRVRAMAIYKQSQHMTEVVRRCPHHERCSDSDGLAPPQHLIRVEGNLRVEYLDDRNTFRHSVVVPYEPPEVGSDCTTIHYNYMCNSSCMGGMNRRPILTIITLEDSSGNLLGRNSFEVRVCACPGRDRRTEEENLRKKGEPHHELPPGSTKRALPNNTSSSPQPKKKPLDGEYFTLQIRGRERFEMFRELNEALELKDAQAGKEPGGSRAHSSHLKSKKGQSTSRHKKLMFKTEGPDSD
# Summary of the method: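 HCT116 p53-bla; 4000 cells/well; 5 h pre-incubation; cpd in DMSO, 217-fold dilution; 16 h 37C/5% CO2; CCF4-AM 2 h RT; Ex 405, Em 460/530 ratio; DMSO = baseline; positive fitting direction.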
# [9] = TOX21_p53_BLA_p4_viability: Viability Assessment in the Tox21 HCT-116 p53 Agonism Beta-lactamase Assay, Phase 4 (AID 2283597);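 note: hits lower the luminescence signal meaning cytotoxicity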
# Summary of the method: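 Cells plated, 5 h pre-incubation; DMSO compounds pinned (217-fold dilution); 16 h, 37C/5% CO2; CCF4-AM 2 h RT; CellTiter-Glo 30 min RT; luminescence read.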
# [10] = target: Cellular tumor antigen p53 (Homo sapiens) (UniProt P04637); assay: TOX21_p53_BLA_p5_ratio: Tox21 HCT-116 p53 Agonism Beta-lactamase Assay, Ratio, Phase 5 (AID 2283599)
# Summary of the method: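 Beta-lactamase reporter ratio (blue 460 nm over green 530 nm, 405 nm excitation) after 2 h CCF4-AM loading, in HCT-116 cells exposed 16 h at 37 C to compounds pinned at 217-fold dilution. Increases relative to DMSO baseline scored.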
# [11] = target: Cellular tumor antigen p53 (Homo sapiens) (UniProt P04637); assay: TOX21_p53_BLA_p4_ratio: Tox21 HCT-116 p53 Agonism Beta-lactamase Assay, Ratio, Phase 4 (AID 2283601)
# Summary of the method: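 Signal is the blue/green (460nm/530nm) ratio of cleaved versus uncleaved CCF4-AM substrate, read after 2 h substrate loading. Cells were HCT116 carrying the p53-responsive beta-lactamase reporter, dosed 16 h at 37C, 5% CO2; CellTiter-Glo measured in parallel.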
# [12] = Tanguay_ZF_120hpf_MORT_legacy: (Legacy) Oregon State University Tanguay Lab 120 Hour Post-fertilization zebrafish Assay for Mortality (AID 2283633)
# Summary of the method: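 5D WT zebrafish, chorion removed 4 hpf; 1 embryo/well from 6 hpf; static exposure to 120 hpf, 28C, dark, sealed. Final DMSO 0.64%. Readout: binary mortality, brightfield, 24 + 120 hpf; DMSO as negative control.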
# [13] = Tanguay_ZF_120hpf_AXIS_legacy: (Legacy) Oregon State University Tanguay Lab 120 Hour Post-fertilization zebrafish Assay for Body Axis Malformation (AID 2283635);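 for AC50: potency for an increased fraction of larvae scored with body axis malformation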
# Summary of the method: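 Chorion is removed with pronase at 4 hpf, then single 6 hpf embryos are dosed (final DMSO 0.64%) and held statically at 28C in sealed, foil-covered plates. At 120 hpf body axis malformation is recorded as present or absent.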
# [14] = Tanguay_ZF_120hpf_SNOU_legacy: (Legacy) Oregon State University Tanguay Lab 120 Hour Post-fertilization zebrafish Assay for Snout Malformation (AID 2283637)
# Summary of the method: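 Snout malformation read as a yes/no call on brightfield images of 120 hpf larvae (Tropical 5D strain). Static exposure began at 6 hpf on dechorionated embryos in 0.64% DMSO, with gain of signal analysed versus DMSO controls.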
# [15] = target: Cellular tumor antigen p53 (Homo sapiens) (UniProt P04637); assay: TOX21_p53_BLA_p3_ratio: Tox21 HCT-116 p53 Agonism Beta-lactamase Assay, Ratio, Phase 3 (AID 2283596)
# Summary of the method: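 HCT116 p53-bla cells (4000/well) given compound in DMSO (217-fold dilution) after 5 h, incubated 16 h at 37C. CCF4-AM substrate 2 h at room temperature; 460/530 nm emission ratio, gain fitted against DMSO.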
# [16] = TOX21_p53_BLA_p5_viability: Viability Assessment in the Tox21 HCT-116 p53 Agonism Beta-lactamase Assay, Phase 5 (AID 2283600)
# Summary of the method: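 4000 cells/well; 5 h pre-incubation; DMSO compounds pin-transferred, 217-fold dilution; 16 h, 37C/5% CO2; CCF4-AM 2 h RT; CellTiter-Glo 30 min RT; luminescence.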
# [17] = Tanguay_ZF_120hpf_YSE_legacy: (Legacy) Oregon State University Tanguay Lab 120 Hour Post-fertilization zebrafish Assay for Yolk Sac Edema (AID 2283634);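 for AC50: actives raise the incidence of yolk sac edema above the DMSO baseline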
# Summary of the method: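 Dechorionate (pronase, 4 hpf) → place one 6 hpf embryo per well → static compound exposure, sealed and foil-covered, 28C, to 120 hpf → record yolk sac edema as present or absent. Final DMSO 0.64%.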
# [18] = Tanguay_ZF_120hpf_EYE_legacy: (Legacy) Oregon State University Tanguay Lab 120 Hour Post-fertilization zebrafish Assay for Eye Malformation (AID 2283636)
# Summary of the method: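 Read-out is binary presence or absence of eye malformation, scored by brightfield microscopy at 120 hpf. Single larvae were exposed from 6 hpf in embryo medium containing 0.64% DMSO, with DMSO as baseline.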
# [19] = ATG_XTT_Cytotoxicity: Cytotoxicity Assessment in the Attagene TRANS-FACTORIAL HepG2 Assay (AID 2283584)
# Summary of the method: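 Cells: human HepG2, transiently transfected with MRTU reporter constructs. Exposure 24 h. Readout: XTT, cell number. Baseline/neg ctrl DMSO; loss-of-signal scored.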
compound,measurement,setting,value
CC(COc1ccc(Oc2ccccc2)cc1)Oc1ccccn1 (centres undefined),AC50,[1],16.3 µM (active)
same,outcome,[2],inactive
same,AC50,[3],8.3 µM (active)
same,outcome,[4],inactive
same,outcome,[5],inactive
same,outcome,[6],inactive
same,outcome,[7],inactive
same,outcome,[8],inactive
same,outcome,[9],inactive
same,outcome,[10],inactive
same,outcome,[11],inactive
same,outcome,[12],inactive
same,outcome,[13],inactive
same,outcome,[14],inactive
CC(Oc1cccc(Cl)c1)C(=O)O (centres undefined),outcome,[1],inactive
same,outcome,[2],inactive
same,AC50,[3],10.1 µM (active)
same,outcome,[4],inactive
same,outcome,[5],inactive
same,outcome,[6],inactive
same,outcome,[8],inactive
same,outcome,[15],inactive
same,outcome,[9],inactive
same,outcome,[10],inactive
same,outcome,[16],inactive
same,outcome,[11],inactive
same,outcome,[12],inactive
same,outcome,[17],inactive
same,outcome,[13],inactive
same,outcome,[18],inactive
same,outcome,[14],inactive
Nc1c(Cl)cc([N+](=O)[O-])cc1Cl,AC50,[1],42.3 µM (active)
same,AC50,[3],11.4 µM (active)
same,AC50,[4],78.1 µM (active)
same,outcome,[5],inactive
same,outcome,[6],inactive
same,outcome,[19],inactive
same,AC50,[17],33 µM (active)
same,AC50,[13],40.4 µM (active)
same,AC50,[18],9.62 µM (active)
same,AC50,[14],31.1 µM (active)
CNC(=O)ON=C(C)SC,outcome,[1],inactive
same,outcome,[2],inactive
same,outcome,[3],inactive
same,outcome,[4],inactive
same,outcome,[5],inactive
same,outcome,[6],inactive
same,outcome,[16],inactive
same,outcome,[11],inactive
same,outcome,[12],inactive
same,outcome,[17],inactive
same,AC50,[13],10.1 µM (active)
same,outcome,[18],inactive
same,outcome,[14],inactive
